According to the supplement of paper PMC11417369:
The full ranking holds about 25,000 sequences; the median of “ln(normalized median fluorescence intensity)” is about 7.1, and the highest 2% start at about 10. Shown is part of a subset that was picked to be rich in the highest values.

test system: PfSIP2 AP2 domain 1 (GST-tagged); test: gcPBM binding intensity (ln(normalized median fluorescence intensity)); higher = stronger DNA binding
Procedure, shortened: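 Binding intensity values are the highest Masliner-normalised natural-log median intensity among replicate spots of either probe orientation. The binding step lasted 1 h in 1× PBS with 1% milk, 0.2 mg/ml BSA, 0.5% salmon testes DNA and 0.03% Triton X-100, using GST-tagged P. falciparum DNA-binding domains expressed in E. coli on an Agilent 4 × 180k array of primer-extended double-stranded 36-bp intergenic genomic probes plus negative controls. Alexa488 anti-GST antibody and a 488 nm scan detected bound protein.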

| Sequence | gcPBM binding intensity (ln) |
| --- | --- |
| GTCAAATTTTTGTGCACACATATATAGTTATTATTA [CACACA_site2241] | 10 |
| TATACCAATGAATGAGTGCAAAGAAGATAAGGAAAA | 8.58 |
| ATAGTTTAATTTATATGTACATATAATATTGATTTG [XGTACX_site7520] | 7.29 |
| AAACAATTTGGGTGTACACATGATACGTTCGATGAG [CACACA_site5160] | 7.18 |
| TTTGCACCGTTTAAGTGTACAGAATTATGACATATA [XGTACX_site6735] | 11.2 |
| TGATATTATTATAAGGTGCTTAAAAATAAAGATAAT [GTGCAC_site9539] | 7.78 |
| GACTACACACAAGGGTGTACATATATATTATATATA [XGTACX_site2247] | 7.31 |
| TTTATATCATTTCTTAAAAAAAAGGAGGTAATAGAC [TGCATGCA_negctrl_site555] | 8.44 |
| ATTTTATATACAAAATGTACATATTTATTATATATG [XGTACX_site6732] | 6.99 |
| CCTAAAGTGTAAAATTCACACACATATATATATATA [CACACA_site8385] | 8.94 |
| TGTTTTTCATAGTGCACACATAACCAAAAATAGTAT [CACACA_site3150] | 10.8 |
| TATAAATTTTGTTTAGCACACACACCGACATACATA [CACACA_site9033] | 7.28 |
| TATGTGCACCCATGTACATGCGGACATATGTTATAT [TGCATGCA_site383] | 12 |
| ATATATTATATATATTTTAAGTAATTTGCAAAAAAT [GTGCAC_negctrl_site361] | 7.01 |
| TATATATTAAAAATAGTGCAAAATAATATATATATA [GTGCAC_site9716] | 8.84 |
| AAAACATAAATACATACACACATAATATATATTAAT [CACACA_site109] | 7.06 |
| TATACGTAATAATATGCACACAAATAAACTTTATAA [CACACA_site9166] | 8.88 |
| ATTCGTCACATTTTTTGATATATATATATATATATA [CACACA_negctrl_site1785] | 9.68 |
| AAAAAAAAAAATATATTATTTTACTTGTTTATTTTA [CACACA_negctrl_site1447] | 6.68 |
| TGTGCGGAAATAAGTGCACACATAGATATATGTATT [CACACA_site9227] | 10.8 |

| Sequence | gcPBM binding intensity (ln) |
| --- | --- |
| ACATATAATAAAATAGTGCATTGTTAGTTTTATATA | 9.85 |
| TGATGATATAAAAACACACACATATAACATAATACT [CACACA_site6687] | 7.04 |
| TTATATGCATAAAAAGGTACACATATATAAATAAAT [XGTACX_site6894] | 7.12 |
| TATAGATAAGAATATGCACACATTTTATTTTTTTTT [CACACA_site1982] | 7.16 |
| TTCCTGTTAATTACAACACACAATTTTTATTTTATG [CACACA_site779] | 7.16 |
| TATTTCAAAATATGGGTGCAGTTCTTCATGATATAT [GTGCAC_site9658] | 10.7 |
| AAACATAAATTTTATTGTACATTATATAGAATTTTC [XGTACX_site576] | 6.81 |
| TATGTACAGACATATACACACCTCTATAATCTATAT [CACACA_site6482] | 7.09 |
| ATCAAAATTGTCATTACACACCTTTATTTTTATAAT [CACACA_site5071] | 7.12 |
| TTGTTAAATATTTATAAAATGAATTTAAAATGTACT [CACACA_negctrl_site665] | 7.05 |
| AAGGATTACAAAAAAAGTACAAATGGATTTTTTCCC [XGTACX_site8905] | 6.84 |
| TATATTATAGGTTGTGTACACATATTATATAGTACT [CACACA_site4583] | 7.16 |
| CATACACAAGAAAATTCACACACACCCATATATATA [CACACA_site9288] | 7.73 |
| AAAAAACACGCGCACACACACACACGCGCCCACATA [CACACA_site7106] | 7.16 |
| TTTATTTTTAACAGTGCACACATAACTTAATTATAT [CACACA_site8681] | 10.5 |
| AAGATAATTACGCACACACACACACGCCCACAACTA [CACACA_site7255] | 7.34 |
| TAAAAATATTTTCATTGTACATATATATAAATATAT [XGTACX_site1123] | 6.97 |
| TATTGTATATAATAAACACACAATATTAAAAATATA [CACACA_site1057] | 6.8 |
| CACCCACCCAGACACACACACACACCCCCACCCATA [CACACA_site367] | 7.6 |
| TTCTTTGCTTTTCAAACACACAAAAGTTATTATATT [CACACA_site521] | 7.22 |

| Sequence | gcPBM binding intensity (ln) |
| --- | --- |
| TATTTTTAACAGTGCACACATAACTTAATTATATGT [CACACA_site2194] | 10.6 |
| GAAAATATTAAATGAAGTACAATATTTATGTTACTT [XGTACX_site8737] | 6.71 |
| CATATAATTTTATGGGTGCATTTTTTTGTAAGACCA | 11.1 |
| TTTTTTTTTTTCTTTGCACACAGATAACTTGAAATT [CACACA_site2184] | 7.2 |
| AAATACTGATTTGGTTGTACATGTGCACTATATAAC [XGTACX_site3795] | 11.4 |
| CGCGCACCCAGACACACACACACACCGATATATATA [CACACA_site8687] | 10.6 |
| TAAAAACAAAAATGTTGTACATAATATAAAACAATT [XGTACX_site6380] | 7.04 |
| TATAAAAATAAGCACACACACAAATATAGATTTATT [CACACA_site6558] | 6.98 |
| ATTTTATGTTGAAAGTGTACGTATTAATATGTAGAA [XGTACX_site245] | 7.34 |
| ATAAATTCTATGTATACACACATATATAATATATAT [CACACA_site2689] | 7.26 |
| ATATTTTTATATGAGGTGCATATAATGACAATTAAG | 10.6 |
| TCATTAAAGGAAAAATGTACGTATAAATAAATATAT [XGTACX_site2587] | 7.07 |
| GTGTATTTTGTGCGCACACACATGCAAAAAGAAATA [CACACA_site6660] | 9.54 |
| ATATATATATATATAGTGCACATTTATATAATTATT | 10.6 |
| TCTTTCAATATTAATGCATGTTAATAATAAATTTTA [TGCATGCA_site448] | 6.89 |
| TATATATAATATACATGTACAAATGTATTTAAAAAT [XGTACX_site6090] | 7.07 |
| AAAATTTCAATAAATACACACATATATATATATATT [CACACA_site1685] | 7.07 |
| ATATAATCTGAGTGCACACAAATAAATAAACATACA [CACACA_site422] | 10.4 |
